Results reported in the supplement of paper PMC11732987, “Enantioselective OTUD7B fragment discovery through chemoproteomics screening and high-throughput optimisation” (Communications Chemistry, 2025).

What was measured:
Assay in all cases: log2 ratio of Biotin-Ahx-Ub-VS probe labelling (fragment/DMSO); higher = less target engagement (more negative = stronger competition), active = hit call of the paper (q ≤ 0.05, log2 ratio ≤ -1)
Conditions in all cases: compound concentration: 200 uM; treatment time: 3 h
[1] = molecular target: USP34 (UniProt Q70CQ2)
Method in brief: (§1)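 HEK293T lysate in Tris/CHAPS/IGEPAL buffer with protease inhibitors (495 µg per sample) was given fragment at 200 µM or vehicle for 3 h, in triplicate. It then received Biotin-Ahx-Ub-VS at 0.5 µM final for 1 h. Labelled DUBs were NeutrAvidin-enriched, digested with LysC and trypsin, and run by diaPASEF LC-MS/MS. Values are average log2 fragment/vehicle ratios by unpaired t-test on global-median-normalised Spectronaut quantities of proteins with ≥2 unique peptides.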

[2] = molecular target: T1, USP36 (UniProt Q9P275)
T1 sequence (whole entry): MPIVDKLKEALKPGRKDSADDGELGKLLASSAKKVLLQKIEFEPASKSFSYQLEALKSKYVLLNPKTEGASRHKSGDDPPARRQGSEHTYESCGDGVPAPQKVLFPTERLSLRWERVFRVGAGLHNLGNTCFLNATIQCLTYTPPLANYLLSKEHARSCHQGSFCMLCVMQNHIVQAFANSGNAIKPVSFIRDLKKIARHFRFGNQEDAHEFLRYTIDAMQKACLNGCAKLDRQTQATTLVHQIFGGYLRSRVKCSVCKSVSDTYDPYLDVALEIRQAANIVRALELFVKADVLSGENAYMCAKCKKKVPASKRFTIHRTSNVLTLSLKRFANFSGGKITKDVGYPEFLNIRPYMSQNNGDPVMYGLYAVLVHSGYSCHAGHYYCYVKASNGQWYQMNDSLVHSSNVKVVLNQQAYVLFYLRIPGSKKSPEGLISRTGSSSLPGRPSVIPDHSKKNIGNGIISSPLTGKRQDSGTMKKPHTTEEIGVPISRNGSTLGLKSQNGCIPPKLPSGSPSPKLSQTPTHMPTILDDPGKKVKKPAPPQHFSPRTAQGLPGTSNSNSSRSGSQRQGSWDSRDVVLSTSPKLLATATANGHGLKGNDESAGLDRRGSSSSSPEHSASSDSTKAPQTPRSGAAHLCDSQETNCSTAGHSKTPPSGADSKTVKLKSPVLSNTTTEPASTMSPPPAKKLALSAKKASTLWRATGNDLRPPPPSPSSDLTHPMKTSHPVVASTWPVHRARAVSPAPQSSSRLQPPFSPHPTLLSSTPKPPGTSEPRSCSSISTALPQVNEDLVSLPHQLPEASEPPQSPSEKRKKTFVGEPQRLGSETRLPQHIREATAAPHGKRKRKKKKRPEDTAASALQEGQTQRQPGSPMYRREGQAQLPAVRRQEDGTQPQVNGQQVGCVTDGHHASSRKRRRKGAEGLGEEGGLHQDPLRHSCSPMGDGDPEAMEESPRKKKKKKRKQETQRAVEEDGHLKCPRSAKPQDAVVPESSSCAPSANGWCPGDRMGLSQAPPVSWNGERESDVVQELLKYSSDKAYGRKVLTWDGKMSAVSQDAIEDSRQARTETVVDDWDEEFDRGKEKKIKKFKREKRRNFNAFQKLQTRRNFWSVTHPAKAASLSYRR
Method in brief: as §1

[3] = molecular target: T2, USP38 (UniProt Q8NB14)
T2 sequence (whole entry): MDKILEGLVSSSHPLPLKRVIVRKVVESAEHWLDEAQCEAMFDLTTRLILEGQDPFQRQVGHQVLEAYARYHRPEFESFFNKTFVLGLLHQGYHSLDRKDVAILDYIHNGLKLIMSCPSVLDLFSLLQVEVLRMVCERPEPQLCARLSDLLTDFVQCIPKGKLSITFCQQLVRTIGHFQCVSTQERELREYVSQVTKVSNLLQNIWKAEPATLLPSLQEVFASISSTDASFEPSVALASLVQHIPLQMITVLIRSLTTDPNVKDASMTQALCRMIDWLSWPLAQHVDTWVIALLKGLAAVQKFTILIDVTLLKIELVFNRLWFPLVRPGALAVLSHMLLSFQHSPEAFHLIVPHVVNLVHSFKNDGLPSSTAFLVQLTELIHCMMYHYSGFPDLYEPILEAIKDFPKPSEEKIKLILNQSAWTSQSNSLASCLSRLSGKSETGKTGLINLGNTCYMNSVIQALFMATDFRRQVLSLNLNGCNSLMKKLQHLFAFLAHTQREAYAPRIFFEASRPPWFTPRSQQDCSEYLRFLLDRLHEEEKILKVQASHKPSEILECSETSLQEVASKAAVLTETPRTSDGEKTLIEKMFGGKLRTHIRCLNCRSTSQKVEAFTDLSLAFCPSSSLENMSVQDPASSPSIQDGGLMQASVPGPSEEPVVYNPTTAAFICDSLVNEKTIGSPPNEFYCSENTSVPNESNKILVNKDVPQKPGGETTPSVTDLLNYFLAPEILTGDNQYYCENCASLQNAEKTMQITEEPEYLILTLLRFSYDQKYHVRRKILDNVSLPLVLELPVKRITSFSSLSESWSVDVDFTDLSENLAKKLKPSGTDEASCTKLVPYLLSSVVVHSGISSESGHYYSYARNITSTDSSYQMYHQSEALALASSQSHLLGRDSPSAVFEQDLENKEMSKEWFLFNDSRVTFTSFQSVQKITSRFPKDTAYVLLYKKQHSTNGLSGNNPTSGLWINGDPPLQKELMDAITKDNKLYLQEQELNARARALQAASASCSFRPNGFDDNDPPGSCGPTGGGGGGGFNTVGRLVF
Method in brief: as §1

[4] = molecular target: T3, USP39 (UniProt Q53GS9)
T3 sequence (whole entry): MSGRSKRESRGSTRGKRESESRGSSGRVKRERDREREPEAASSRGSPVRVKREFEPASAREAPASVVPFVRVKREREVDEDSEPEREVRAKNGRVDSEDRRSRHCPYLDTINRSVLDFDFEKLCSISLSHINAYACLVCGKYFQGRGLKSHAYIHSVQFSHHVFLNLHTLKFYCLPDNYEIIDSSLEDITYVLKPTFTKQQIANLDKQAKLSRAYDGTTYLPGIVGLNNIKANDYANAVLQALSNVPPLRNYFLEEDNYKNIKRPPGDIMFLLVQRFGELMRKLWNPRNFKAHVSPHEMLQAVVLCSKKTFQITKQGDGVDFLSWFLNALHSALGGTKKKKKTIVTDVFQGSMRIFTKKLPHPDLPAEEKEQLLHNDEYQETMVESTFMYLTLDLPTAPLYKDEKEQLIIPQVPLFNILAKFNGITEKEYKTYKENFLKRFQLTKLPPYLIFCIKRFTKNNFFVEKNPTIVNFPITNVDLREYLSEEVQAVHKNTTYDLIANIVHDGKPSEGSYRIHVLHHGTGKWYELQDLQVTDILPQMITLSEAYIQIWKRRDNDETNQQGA
Method in brief: as §1

[5] = molecular target: T4, USP4 (UniProt Q13107)
T4 sequence (whole entry): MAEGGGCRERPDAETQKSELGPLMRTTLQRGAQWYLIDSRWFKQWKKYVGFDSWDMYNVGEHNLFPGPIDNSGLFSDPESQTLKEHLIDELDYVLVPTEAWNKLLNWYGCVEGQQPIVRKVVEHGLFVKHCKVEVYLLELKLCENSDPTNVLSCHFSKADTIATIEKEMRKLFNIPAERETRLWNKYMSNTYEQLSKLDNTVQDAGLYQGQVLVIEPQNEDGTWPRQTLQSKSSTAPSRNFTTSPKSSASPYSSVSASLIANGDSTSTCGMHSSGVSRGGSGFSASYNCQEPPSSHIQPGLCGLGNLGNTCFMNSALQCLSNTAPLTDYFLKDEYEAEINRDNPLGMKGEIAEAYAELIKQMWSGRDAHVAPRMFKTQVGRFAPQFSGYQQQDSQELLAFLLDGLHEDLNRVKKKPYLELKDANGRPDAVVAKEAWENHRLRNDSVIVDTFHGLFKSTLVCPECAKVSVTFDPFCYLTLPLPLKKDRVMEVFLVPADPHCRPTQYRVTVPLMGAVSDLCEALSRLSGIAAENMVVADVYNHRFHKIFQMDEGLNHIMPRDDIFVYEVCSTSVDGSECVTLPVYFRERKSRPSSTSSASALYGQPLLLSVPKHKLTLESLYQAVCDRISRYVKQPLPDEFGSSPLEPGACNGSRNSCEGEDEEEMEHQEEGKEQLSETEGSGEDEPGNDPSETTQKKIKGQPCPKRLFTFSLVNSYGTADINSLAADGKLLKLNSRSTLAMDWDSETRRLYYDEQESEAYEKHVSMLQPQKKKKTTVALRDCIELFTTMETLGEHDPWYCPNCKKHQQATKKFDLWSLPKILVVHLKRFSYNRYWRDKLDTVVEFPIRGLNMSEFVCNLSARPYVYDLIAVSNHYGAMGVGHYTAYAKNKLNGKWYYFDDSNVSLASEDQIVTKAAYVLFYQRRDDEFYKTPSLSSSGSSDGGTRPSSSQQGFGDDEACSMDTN
Method in brief: as §1

Measured: log2 ratio of Biotin-Ahx-Ub-VS probe labelling

Chain of USP34 (Q70CQ2 whole entry, the tested form may be a part): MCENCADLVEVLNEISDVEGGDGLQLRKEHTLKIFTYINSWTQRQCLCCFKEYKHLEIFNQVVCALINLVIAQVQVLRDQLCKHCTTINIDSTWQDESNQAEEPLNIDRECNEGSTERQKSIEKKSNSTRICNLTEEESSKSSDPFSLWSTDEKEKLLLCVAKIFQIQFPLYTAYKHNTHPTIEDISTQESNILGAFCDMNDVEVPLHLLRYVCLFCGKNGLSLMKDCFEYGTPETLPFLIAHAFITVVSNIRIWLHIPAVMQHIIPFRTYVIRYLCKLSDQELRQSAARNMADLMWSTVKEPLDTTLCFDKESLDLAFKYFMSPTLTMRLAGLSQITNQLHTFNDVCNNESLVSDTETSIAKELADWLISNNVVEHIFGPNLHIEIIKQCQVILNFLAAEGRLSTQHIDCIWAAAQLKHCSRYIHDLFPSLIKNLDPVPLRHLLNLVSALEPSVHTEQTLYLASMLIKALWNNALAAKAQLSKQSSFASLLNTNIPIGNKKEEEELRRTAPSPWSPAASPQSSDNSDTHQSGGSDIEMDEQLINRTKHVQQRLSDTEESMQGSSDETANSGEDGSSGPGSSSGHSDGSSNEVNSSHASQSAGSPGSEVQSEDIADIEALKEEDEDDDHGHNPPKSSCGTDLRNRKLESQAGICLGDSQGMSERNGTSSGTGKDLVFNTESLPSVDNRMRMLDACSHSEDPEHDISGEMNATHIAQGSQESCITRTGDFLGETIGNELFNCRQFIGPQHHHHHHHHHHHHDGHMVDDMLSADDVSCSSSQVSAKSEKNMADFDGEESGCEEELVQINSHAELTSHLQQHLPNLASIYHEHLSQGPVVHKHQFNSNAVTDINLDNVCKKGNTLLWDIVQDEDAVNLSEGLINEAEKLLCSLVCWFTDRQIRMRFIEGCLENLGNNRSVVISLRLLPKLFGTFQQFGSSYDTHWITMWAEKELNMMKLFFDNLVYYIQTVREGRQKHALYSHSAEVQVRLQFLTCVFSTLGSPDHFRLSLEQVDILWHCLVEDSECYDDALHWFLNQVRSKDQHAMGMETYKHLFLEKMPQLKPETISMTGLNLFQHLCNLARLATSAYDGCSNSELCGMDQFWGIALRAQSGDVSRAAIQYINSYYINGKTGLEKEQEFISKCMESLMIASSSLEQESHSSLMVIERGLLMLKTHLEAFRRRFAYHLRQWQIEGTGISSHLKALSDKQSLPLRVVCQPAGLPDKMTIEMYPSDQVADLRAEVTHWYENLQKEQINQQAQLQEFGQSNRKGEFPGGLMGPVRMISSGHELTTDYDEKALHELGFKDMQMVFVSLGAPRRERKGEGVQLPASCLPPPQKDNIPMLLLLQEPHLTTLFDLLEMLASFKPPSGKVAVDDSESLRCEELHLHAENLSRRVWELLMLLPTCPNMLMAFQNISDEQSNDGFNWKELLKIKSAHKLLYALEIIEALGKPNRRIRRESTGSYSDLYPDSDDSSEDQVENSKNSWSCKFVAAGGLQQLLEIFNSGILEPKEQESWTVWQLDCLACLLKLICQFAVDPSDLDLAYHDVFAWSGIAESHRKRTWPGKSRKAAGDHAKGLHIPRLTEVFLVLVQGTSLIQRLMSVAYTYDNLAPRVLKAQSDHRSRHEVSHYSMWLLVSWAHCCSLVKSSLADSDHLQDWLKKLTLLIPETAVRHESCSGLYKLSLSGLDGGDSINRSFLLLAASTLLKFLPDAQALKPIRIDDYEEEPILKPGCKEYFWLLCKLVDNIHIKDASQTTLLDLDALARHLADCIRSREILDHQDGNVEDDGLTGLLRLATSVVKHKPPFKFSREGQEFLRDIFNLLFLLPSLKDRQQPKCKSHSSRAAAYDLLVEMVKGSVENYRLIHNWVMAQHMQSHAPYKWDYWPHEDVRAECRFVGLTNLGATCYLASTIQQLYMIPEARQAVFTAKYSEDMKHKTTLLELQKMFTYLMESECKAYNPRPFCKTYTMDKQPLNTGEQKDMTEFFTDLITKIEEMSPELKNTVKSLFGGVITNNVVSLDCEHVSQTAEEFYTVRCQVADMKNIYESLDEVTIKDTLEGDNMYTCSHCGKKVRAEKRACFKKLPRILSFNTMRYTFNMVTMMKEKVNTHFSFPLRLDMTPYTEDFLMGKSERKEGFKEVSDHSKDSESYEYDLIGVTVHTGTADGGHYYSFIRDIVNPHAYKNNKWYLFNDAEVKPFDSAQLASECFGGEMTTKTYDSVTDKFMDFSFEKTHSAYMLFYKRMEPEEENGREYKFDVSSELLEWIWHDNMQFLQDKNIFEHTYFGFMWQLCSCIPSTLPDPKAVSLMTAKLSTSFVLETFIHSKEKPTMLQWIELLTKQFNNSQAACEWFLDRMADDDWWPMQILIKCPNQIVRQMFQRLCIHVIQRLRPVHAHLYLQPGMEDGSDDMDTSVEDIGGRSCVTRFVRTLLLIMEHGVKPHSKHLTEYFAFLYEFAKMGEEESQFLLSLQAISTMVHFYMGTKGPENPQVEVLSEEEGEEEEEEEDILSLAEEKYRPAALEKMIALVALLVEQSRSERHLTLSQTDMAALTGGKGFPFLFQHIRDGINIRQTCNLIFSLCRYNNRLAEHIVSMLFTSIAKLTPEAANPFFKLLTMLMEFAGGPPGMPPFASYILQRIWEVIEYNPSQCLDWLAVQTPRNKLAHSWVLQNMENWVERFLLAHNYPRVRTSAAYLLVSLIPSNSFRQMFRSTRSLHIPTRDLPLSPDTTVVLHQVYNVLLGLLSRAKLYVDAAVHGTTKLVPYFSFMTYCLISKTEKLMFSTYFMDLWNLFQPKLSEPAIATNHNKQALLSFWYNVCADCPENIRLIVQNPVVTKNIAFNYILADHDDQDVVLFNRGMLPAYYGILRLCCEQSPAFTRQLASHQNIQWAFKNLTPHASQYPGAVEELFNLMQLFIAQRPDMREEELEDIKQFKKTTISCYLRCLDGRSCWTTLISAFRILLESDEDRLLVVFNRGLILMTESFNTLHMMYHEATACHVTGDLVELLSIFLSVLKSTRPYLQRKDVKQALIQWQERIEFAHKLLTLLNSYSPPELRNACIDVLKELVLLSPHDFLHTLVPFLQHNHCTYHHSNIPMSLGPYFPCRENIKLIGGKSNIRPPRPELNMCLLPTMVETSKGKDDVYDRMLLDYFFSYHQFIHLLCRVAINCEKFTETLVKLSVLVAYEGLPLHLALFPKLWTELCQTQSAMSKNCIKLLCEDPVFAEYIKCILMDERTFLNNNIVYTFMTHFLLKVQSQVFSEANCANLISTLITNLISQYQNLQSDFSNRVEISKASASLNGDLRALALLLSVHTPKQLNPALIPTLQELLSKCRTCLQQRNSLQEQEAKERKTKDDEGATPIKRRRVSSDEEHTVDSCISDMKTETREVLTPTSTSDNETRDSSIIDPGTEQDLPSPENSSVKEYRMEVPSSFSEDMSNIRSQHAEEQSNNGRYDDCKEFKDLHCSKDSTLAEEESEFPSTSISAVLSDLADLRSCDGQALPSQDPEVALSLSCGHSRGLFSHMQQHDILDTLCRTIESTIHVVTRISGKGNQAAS

NC(=O)C(Cc1ccccc1)NC(=O)CCl (stereo not given)
inactive: [1] -0.217 | [2] 0.0618 | [3] -0.0263 | [4] -0.257 | [5] 0.0089
